Results from PubChem BioAssay (NCI).
Compounds without any hit were thinned out: in the full panel of roughly 83,000, 20% have a hit.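 Cells were grown in 96-well plates and exposed to the test compound at a single concentration for 48 hours; results are reported as percent growth, with values below 10 considered active.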 The source made the active and inactive calls.

Columns and labels:
Test in all cases: NCI-60 one-dose screen, 48 h (100 = growth as untreated, 0 = no growth, -100 = all killed)
Settings in all cases: 10 µM unless noted
NCI-H23 lung = test system: NCI-H23 lung
NCI-H226 lung = test system: NCI-H226 lung
NCI-H322M lung = test system: NCI-H322M lung
HOP-62 NSCLC = test system: HOP-62 NSCLC
NCI-H460 lung = test system: NCI-H460 lung
NCI-H522 lung = test system: NCI-H522 lung
A549/ATCC NSCLC = test system: A549/ATCC NSCLC
786-0 renal = test system: 786-0 renal
COLO 205 colon = test system: COLO 205 colon
DU-145 prostate = test system: DU-145 prostate
K-562 leukemia = test system: K-562 leukemia
MALME-3M melanoma = test system: MALME-3M melanoma
MDA-MB-231 breast = test system: MDA-MB-231 breast
RXF 393 renal = test system: RXF 393 renal
SF-268 CNS = test system: SF-268 CNS
SF-295 CNS = test system: SF-295 CNS
SF-539 CNS = test system: SF-539 CNS
UACC-257 melanoma = test system: UACC-257 melanoma
M14 melanoma = test system: M14 melanoma

Measured: growth

O=C(NCCN1CCOCC1)OCc1ccc2c(Cl)cc(Cl)c(O)c2n1
inactive: NCI-H23 lung 72.8% | NCI-H226 lung 94.6% | NCI-H322M lung 66.9% | HOP-62 NSCLC 47.8% | NCI-H460 lung 63.7% | NCI-H522 lung 81% | A549/ATCC NSCLC 56.8% | 786-0 renal 81.9% | COLO 205 colon 109% | DU-145 prostate 57.7% | K-562 leukemia 31.7% | MALME-3M melanoma 73.4% | MDA-MB-231 breast 93.8% | RXF 393 renal 77.3% | SF-268 CNS 57.3% | SF-295 CNS 49.2% | SF-539 CNS 77.9% | UACC-257 melanoma 89.1% | M14 melanoma 54.6%

O=C(/C=C/c1ccccc1)c1cccc2ccccc12
inactive: NCI-H23 lung 26.2% | NCI-H226 lung 41.2% | NCI-H322M lung 57.5% | HOP-62 NSCLC 37.7% | NCI-H460 lung 10.6% | NCI-H522 lung 17.2% | A549/ATCC NSCLC 39% | 786-0 renal 83.5% | COLO 205 colon 97.7% | DU-145 prostate 15.6% | K-562 leukemia 10.6% | MALME-3M melanoma 68.8% | MDA-MB-231 breast 55.1% | RXF 393 renal 12.4% | SF-268 CNS 42.1% | SF-295 CNS 34.8% | SF-539 CNS 51.2% | UACC-257 melanoma 40.2% | M14 melanoma 86.7%

COc1ccc(/C=N/Nc2c3ccccc3nc3ccccc23)cc1
inactive: NCI-H23 lung 88.3% | NCI-H226 lung 83.4% | NCI-H322M lung 101% | HOP-62 NSCLC 98% | NCI-H460 lung 99.5% | NCI-H522 lung 90.7% | A549/ATCC NSCLC 96.5% | 786-0 renal 90.8% | COLO 205 colon 103% | DU-145 prostate 90.4% | K-562 leukemia 87.9% | MALME-3M melanoma 105% | MDA-MB-231 breast 93.9% | RXF 393 renal 103% | SF-268 CNS 96% | SF-295 CNS 90.3% | SF-539 CNS 95.4% | UACC-257 melanoma 103% | M14 melanoma 106%

COc1cccc(CNc2c3ccccc3nc3ccccc23)c1OC
inactive: NCI-H23 lung 32.4% | NCI-H226 lung 51.6% | NCI-H322M lung 41.6% | HOP-62 NSCLC 51.2% | NCI-H460 lung 11.6% | NCI-H522 lung 40.1% | A549/ATCC NSCLC 30.3% | 786-0 renal 38.8% | COLO 205 colon 21.5% | DU-145 prostate 41.7% | K-562 leukemia 15.5% | MALME-3M melanoma 50.6% | MDA-MB-231 breast 41.9% | RXF 393 renal 29.9% | SF-268 CNS 61.7% | SF-295 CNS 33% | SF-539 CNS 18.9% | UACC-257 melanoma 54.8% | M14 melanoma 34.5%

COc1cc2c(c(OC)c1OC)C(=O)CC(c1cccc(C(=O)Nc3ccccc3Br)c1)O2 (configuration not stated)
inactive: NCI-H23 lung 102% | NCI-H226 lung 86% | NCI-H322M lung 98.1% | HOP-62 NSCLC 97.1% | NCI-H460 lung 110% | NCI-H522 lung 69.9% | A549/ATCC NSCLC 97.8% | 786-0 renal 88% | COLO 205 colon 95.4% | DU-145 prostate 83.7% | K-562 leukemia 74.1% | MALME-3M melanoma 99.6% | MDA-MB-231 breast 91.1% | RXF 393 renal 110% | SF-268 CNS 73.8% | SF-295 CNS 98.1% | SF-539 CNS 90.4% | UACC-257 melanoma 92.7% | M14 melanoma 91.1%

O=C(Oc1ccc2c(c1)sc1nc(-c3ccccc3)[nH]c(=O)c12)C(F)(F)F
inactive: NCI-H23 lung 52.8% | NCI-H226 lung 58.3% | NCI-H322M lung 56.3% | HOP-62 NSCLC 39.3% | NCI-H460 lung 13% | NCI-H522 lung 25.1% | A549/ATCC NSCLC 28.3% | 786-0 renal 51% | COLO 205 colon 88.3% | DU-145 prostate 44.2% | K-562 leukemia 15.3% | MALME-3M melanoma 33.3% | MDA-MB-231 breast 61.4% | RXF 393 renal 43.8% | SF-268 CNS 44% | SF-295 CNS 51.9% | SF-539 CNS 27.9% | UACC-257 melanoma 49.1%
active: M14 melanoma 4.5%

CC1(C)N=C(N)N=C(N)N1c1ccc(S(=O)(=O)Nc2nccs2)cc1
inactive: NCI-H23 lung 101% | NCI-H226 lung 101% | NCI-H322M lung 104% | HOP-62 NSCLC 95.8% | NCI-H460 lung 104% | NCI-H522 lung 91.1% | A549/ATCC NSCLC 96.1% | 786-0 renal 99.5% | COLO 205 colon 105% | DU-145 prostate 103% | K-562 leukemia 98.9% | MALME-3M melanoma 99.3% | MDA-MB-231 breast 103% | RXF 393 renal 105% | SF-268 CNS 94.3% | SF-295 CNS 101% | SF-539 CNS 95.1% | UACC-257 melanoma 98.5% | M14 melanoma 99.6%

CCN1C2CCC1/C(=C\c1ccccc1)C(=O)/C2=C/c1ccccc1
inactive: NCI-H23 lung 32.5% | NCI-H226 lung 59.9% | NCI-H322M lung 51.6% | HOP-62 NSCLC 59.8% | NCI-H460 lung 51.5% | NCI-H522 lung 41.3% | A549/ATCC NSCLC 72.9% | 786-0 renal 57.2% | COLO 205 colon 43.5% | K-562 leukemia 32.1% | MALME-3M melanoma 63.7% | MDA-MB-231 breast 79.2% | RXF 393 renal 48.9% | SF-268 CNS 42.8% | SF-295 CNS 48.4% | SF-539 CNS 45.4% | UACC-257 melanoma 52.2% | M14 melanoma 48.2%
active: DU-145 prostate 1.64%
